Results: PubChem BioAssay AID686979 (National Center for Advancing Translational Sciences (NCATS), 2013)
In all, about 420,000 compounds went through this assay and about 50,000 (12%) were called active. Entries that show only a call come without a potency. Inconclusive results (about 26%) are left out. The sample holds actives, similar compounds and a random draw of the others, so the mix is not that of the screen. Calls follow the shape of the dose curve; as a rule, active = well fitted inhibition curve with a large enough effect; inconclusive = small, poorly fitted or top-dose-only effect; inactive = flat fitted curve, though single readings scatter.

assay: qHTS for Inhibitors of human tyrosyl-DNA phosphodiesterase 1 (TDP1): qHTS in cells in presence of CPT; conditions: chicken DT40 Tdp1-/-;hTDP1 cells + 20 nM CPT, ATP luminescence, 48 h; series mostly up to 46.2 µM; also: nearly all actives have a fitted effect of over 55% in size
Outline: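 Chicken DT40 Tdp1-/- cells complemented with human TDP1, 400 cells/well, exposed to compounds plus 20 nM camptothecin for at least 48 h at 37 C; viability read as ATP content by CellTiter-Glo luminescence.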
Potency is read from the fitted curve at half-maximal effect.

| Compound | Potency |
| --- | --- |
| O=C(CN(Cc1ccccc1)C(=O)CCC(=O)Nc1ccccn1)NCCc1ccccc1 | inactive |
| CCOC(=O)C1(S(=O)(=O)c2ccc(Cl)cc2)CCN(Cc2ccccc2)CC1 | inactive |
| CN1c2ccc([N+](=O)[O-])cc2C(C)(C)C12C=Cc1cc(C(=O)O)ccc1O2 (stereo unspecified) | inactive |
| O=C(NCC(=O)N1CCN(c2ccccc2F)CC1)c1cccs1 | inactive |
| S=C(Nc1ccc(Br)cc1Cl)NC1CCN(Cc2ccccc2)CC1 | 18.4 µM (active) |
| CN1CCN(C(=O)c2ccc(-c3cc4nc(NCc5cccnc5)n(C)c(=O)c4s3)cc2)CC1 | inactive |
| Cc1c(C)n(Cc2ccc(Cl)cc2)c2ccc(C(=O)N3CCN(c4ccccc4F)CC3)cc12 | 18.4 µM (active) |
| Cc1ccccc1OCC(=O)Nc1c(C(=O)Nc2ccccc2F)oc2ccccc12 | inactive |
| CCOC(=O)c1ccc(NC(=O)CC2C(=O)N(c3cccc(OC)c3)C(=O)N2C2CCCCC2)cc1 (stereo unspecified) | 20.6 µM (active) |
| CC1(C)C/C(=N/Nc2ccc([N+](=O)[O-])cc2[N+](=O)[O-])C(C)(C)O1 | inactive |
| COc1ccc(/C=N/NC(=O)c2ccc3c(c2)OCCO3)c(OC)c1 | inactive |
| Cc1cc(C)nc(N/N=C/c2ccncc2)n1 | inactive |
| Cc1ccc(NC(=O)c2sc3nc(N)c(C#N)cc3c2N)cc1 | inactive |
| CSc1ncccc1C(=O)NCc1ccccc1Cl | inactive |
| CN[C@@H]1[C@@H](O)[C@@H](O[C@@H]2[C@H](O)[C@H](O[C@H]3OC(CN)=CC[C@H]3N)[C@@H](N)C[C@H]2N)OCC1(C)O (stereo partly specified) | inactive |
| CCN(CC)C(=O)[C@H]1CC(CC(=O)NCc2ccco2)C(=O)N2CCc3c([nH]c4ccccc34)[C@]12C (stereo partly specified) | inactive |
| CN(CC(=O)Nc1c(Cl)cccc1Cl)C(=O)CNC(=O)C1CCCCC1 | inactive |
| O=C(CCNC(=O)c1ccccc1Cl)NN=Cc1ccco1 | inactive |
| Fc1ccc(COc2ccc(-c3nnco3)cc2)cc1 | inactive |
| Cn1c(SCc2ccc(F)cc2)nnc1-c1ccncc1 | inactive |
| CC[C@]12c3[nH]c4cc(CCC(=O)N(C)C)ccc4c3CCN1C(=O)[C@@H](CC(=O)NCCCN(C)C)C[C@@H]2C(=O)N1CCN(C(=O)c2ccco2)CC1 | inactive |
| COc1ccccc1NC(=O)c1ccc(N2CC3CC(C2)c2cccc(=O)n2C3)c(NC(=O)c2cccnc2)c1 (stereo unspecified) | inactive |

| Compound | Potency |
| --- | --- |
| C=Cc1ccc(Cn2c(C(=O)OC)cc3sc(C)cc32)cc1 | inactive |
| O=C(NCCCN1CCCCCC1)C1CC(=O)N(C2CCCC2)C1 (stereo unspecified) | inactive |
| COc1cccc(NC(=O)Cn2c(=O)cc(C)c3c(C)nn(-c4cccc(F)c4)c32)c1 | inactive |
| COc1cccc(/C=N/Nc2cc(C)nc(-c3ccccc3O)n2)c1O | 18.4 µM (active) |
| Cc1nn(CC(=O)NCCc2ccccc2)c(=O)c2cc3occc3n12 | inactive |
| Cn1c(NCc2cccnc2)nc2cc(-c3ccc(F)cc3)sc2c1=O | inactive |
| Cc1c(C#N)c(NC(=O)c2ccccc2)n(Cc2ccccc2)c1C | inactive |
| Cc1cc(C(=O)COC(=O)CNC(=O)c2ccc(F)cc2)c(C)n1Cc1ccco1 | inactive |
| CN1CCN(CCC(=O)N/N=C/C=C2\N(C)c3ccccc3C2(C)C)CC1 | inactive |
| O=C(CSc1nnc2ccccn12)c1ccccc1 | inactive |
| COc1ccc(/C(C)=N/N2CCOCC2)c(O)c1 | inactive |
| CN(CCc1ccccn1)C(=O)c1ccc(OC2CCN(Cc3ccccn3)CC2)cc1 | inactive |
| CCN1CCc2nc3sc(C(=O)Nc4ccccc4OC(F)(F)F)c(N)c3cc2C1 | 16.4 µM (active) |
| CCN(CC)CCn1cnc2c1c(=O)n(CCOC(=O)c1cc(OC)c(OC)c(OC)c1)c(=O)n2C | inactive |
| CO[C@@H]1[C@@H](OC(N)=O)[C@@H](O)C(Oc2ccc3c(O)c(NC(=O)c4ccc(O)c(CC=C(C)C)c4)c(=O)oc3c2C)OC1(C)C (stereo partly specified) | inactive |
| O=C(CSc1nnc(Nc2ccccc2F)s1)NC1CCCC1 | inactive |
| COc1cc(/C=C/C(=O)O)cc(S(=O)(=O)Nc2ccccc2C(=O)NCCc2ccccc2)c1OC | inactive |
| O=C(O)c1ccccc1-c1cccc2nncn12 | inactive |
| C=CCn1c(SCC(N)=O)nnc1-c1cc2c(s1)CCC(CC)C2 (stereo unspecified) | inactive |
| NC(=O)C1=C[C@H](c2csc3ccccc23)C[C@H](OCc2ccc(CO)cc2)O1 | 14.6 µM (active) |
| COCCc1nn2c(=O)cc(COC(=O)c3cc(OC)c(OC)c(OC)c3)nc2s1 | inactive |
| CC(OC(=O)CN1C(=O)c2ccccc2C1=O)C(=O)c1ccccc1 (stereo unspecified) | inactive |

| Compound | Potency |
| --- | --- |
| CCCCOc1ccc(C(=O)NCc2ccncc2)cc1 | inactive |
| O=C(NCCc1ccccc1)c1ccc(OCCOc2ccccc2)cc1 | inactive |
| COc1ccc(CCNC(=O)Nc2ccc3c(c2)c(=O)n(C)n3C)cc1OC | inactive |
| COc1ccc(C)cc1Nc1nc2ccccc2c2nnc(C)n12 | inactive |
| COc1cccc(C(=O)Oc2cc(C)[nH]c(=O)c2[N+](=O)[O-])c1 | inactive |
| C[n+]1ccc(/C=C/c2c[nH]c3ccccc23)cc1 | 1.03 µM (active) |
| COc1ccc(CCNC(=O)CCc2ccccc2O)cc1OC | inactive |
| Cc1cc(-c2ccccc2)n2nc(-c3ccccc3)cc2n1 | inactive |
| Cc1nn(-c2ccc(F)cc2)c(Cl)c1/C=C(/CCC(=O)O)c1nc2ccccc2s1 | inactive |
| COc1ccc2oc(=O)c(C(=O)O)cc2c1 | inactive |
| Cc1cc(Cl)ccc1C(=O)C1CCCN(C(=O)c2ccc3c(c2)OCO3)C1 (stereo unspecified) | 10.3 µM (active) |
| CC(C)(C)c1ccc(C(=O)N2CCN(CCNC(=O)C(=O)Nc3ccc(F)cc3)CC2)cc1 | 16.4 µM (active) |
| Cc1ccc(NC(=O)N2CCC(O)(c3cccnc3)CC2)cc1 | inactive |
| CCCn1c(C(C)Nc2nc(-c3ccc(C)cc3)cs2)nc2cc(Cl)c(N3CCCCC3)cc21 (stereo unspecified) | inactive |
| CC(C)[C@@H]1NC(=O)[C@H](Cc2ccccc2)NC(=O)[C@@H](CC(=O)O)NC(=O)CNC(=O)[C@H](CCCNC(=N)N)NC1=O | inactive |
| CSc1nc2ccc(S(=O)(=O)N3CCc4ccccc43)cc2s1 | 16.4 µM (active) |
| COc1ccc(-c2cn3nc(N4CCC(C(=O)Nc5cccc(C)c5C)CC4)sc3n2)cc1 | 20.6 µM (active) |
| Cc1ccc(-n2ncc3c(=O)n(-c4ccc(C)c(C)c4)c(-c4ccco4)nc32)cc1 | 18.4 µM (active) |
| O=C(CCC(=O)N1CCCC1)Nc1ccc([N+](=O)[O-])cc1 | inactive |
| O=c1[nH]c2ccccc2s1 | inactive |
| O=C(O)c1ccc(OCC2CCCO2)cc1 (stereo unspecified) | inactive |
| CSc1ccc(/C=N/N2CCN(Cc3ccccc3Cl)CC2)cc1 | inactive |
